Results published in the supplement of paper PMC10849652.
About 7,900 targets were measured; listed, in parts, are those with a hit and a random draw of the rest. About 0.6% of all pairs of compound and target were hits. Values without a mark were called inactive.

How the values were obtained:
Test in all cases: log2 fold change, soluble protein after heating vs DMSO (PISA); higher = thermal stabilisation; K562 cells, 10 uM, 30 min; active = over 0.2 and 3.5 SD of the protein, either way, in both replicates (recomputed)
[1] = compound: COC1=CC=C(C=C1)CN2C=CC3=C2C=C(C=C3)C(=O)NO
Summary of the method: (§1)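 K562 cells at 2×10^6 cells/mL were treated for 30 min with 10 μM compound, and aliquots were heated for 3 min over 48°C-58°C before pooling. Extraction used PBS with 0.5% NP-40 at 4°C, and soluble protein was the supernatant after 21,000xg for 90 min, measured by TMTpro 16plex LC-MS/MS with channel sums equalised. Thermal stability values, relative to control samples and from duplicates, are log2 fold changes.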

[2] = compound: CON(C)C(=O)N1N=C(c2cc(F)ccc2F)S[C@@]1(CCCN)c1ccccc1 [filanesib]
Summary of the method: as §1

[3] = compound: CO[C@H]1C[C@@H]2CC[C@@H](C)[C@@](O)(O2)C(=O)C(=O)N2CCCC[C@H]2C(=O)O[C@H]([C@H](C)C[C@@H]2CC[C@H](n3cnnn3)[C@H](OC)C2)CC(=O)[C@H](C)/C=C(\C)[C@@H](O)[C@@H](OC)C(=O)[C@H](C)C[C@H](C)/C=C/C=C/C=C/1C [zotarolimus]
Summary of the method: as §1

[4] = compound: COc1cc(C(=O)O)ccc1NC(=O)[C@@H]1N[C@@H](CC(C)(C)C)[C@](C#N)(c2ccc(Cl)cc2F)[C@H]1c1cccc(Cl)c1F [idasanutlin]
Summary of the method: as §1

[5] = compound: COc1cc(Nc2ncc3c(n2)-c2ccc(Cl)cc2C(c2c(F)cccc2OC)=NC3)ccc1C(=O)O [alisertib]
Summary of the method: as §1

[6] = compound: COc1cc2nc(-c3cc(F)ccc3O)nc(N[C@@H]3CNC[C@H]3C(C)(C)O)c2cc1OC
Summary of the method: as §1

[7] = compound: COc1cc2ncnc(Nc3ccc(F)c(Cl)c3)c2cc1OCCCN1CCOCC1 [gefitinib]
Summary of the method: as §1

[8] = compound: COc1cccc2cc(-c3nc([C@H]4CC[C@H](C(=O)O)CC4)n4ncnc(N)c34)[nH]c12
Summary of the method: as §1

[9] = compound: CS(=O)(=O)CCNCc1ccc(-c2ccc3ncnc(Nc4ccc(OCc5cccc(F)c5)c(Cl)c4)c3c2)o1 [lapatinib]
Summary of the method: as §1

[10] = compound: CS(=O)(=O)N1CCN(Cc2cc3nc(-c4cccc5[nH]ncc45)nc(N4CCOCC4)c3s2)CC1 [pictilisib]
Summary of the method: as §1

[11] = compound: CS(=O)(=O)c1ccc(-c2cnc(N)c(C(=O)Nc3ccccc3)n2)cc1
Summary of the method: as §1

[12] = compound: C[C@@H](Oc1cc(-c2cnn(C3CCNCC3)c2)cnc1N)c1c(Cl)ccc(F)c1Cl [crizotinib]
Summary of the method: as §1

[13] = compound: C[C@@H]1COCCN1C2=NC(=NC(=C2)C3(CC3)S(=O)(=O)C)C4=C5C=CNC5=CC=C4
Summary of the method: as §1

[14] = compound: C[C@H](C1=CC=C(C=C1)C(=O)NC2=C3C=CNC3=NC=C2)N
Summary of the method: as §1

[15] = compound: C[C@H](Nc1ncnc2nc[nH]c12)c1cc2cccc(Cl)c2c(=O)n1-c1ccccc1 [duvelisib]
Summary of the method: as §1

[16] = compound: Cc1cc(Nc2cc(CN3CCOCC3)c3nc(C)c(Cc4ccc(Cl)cc4F)n3n2)n[nH]1 [gandotinib]
Summary of the method: as §1

[17] = compound: Cc1cc(Nc2cc(N3CCN(C)CC3)nc(Sc3ccc(NC(=O)C4CC4)cc3)n2)n[nH]1 [tozasertib]
Summary of the method: as §1

[18] = compound: Cc1cc(SCc2sc(-c3ccc(C(F)(F)F)cc3)nc2C)ccc1OCC(=O)O
Summary of the method: as §1

[19] = compound: Cc1ccc(-n2nc(C(C)(C)C)cc2NC(=O)Nc2ccc(OCCN3CCOCC3)c3ccccc23)cc1 [doramapimod]
Summary of the method: as §1

[20] = compound: Cc1ccc(C(=O)N(CCCN)[C@@H](c2nc3cc(Cl)ccc3c(=O)n2Cc2ccccc2)C(C)C)cc1 [ispinesib]
Summary of the method: as §1

Sequence of UniProt P22692 (P22692 whole entry, looked up): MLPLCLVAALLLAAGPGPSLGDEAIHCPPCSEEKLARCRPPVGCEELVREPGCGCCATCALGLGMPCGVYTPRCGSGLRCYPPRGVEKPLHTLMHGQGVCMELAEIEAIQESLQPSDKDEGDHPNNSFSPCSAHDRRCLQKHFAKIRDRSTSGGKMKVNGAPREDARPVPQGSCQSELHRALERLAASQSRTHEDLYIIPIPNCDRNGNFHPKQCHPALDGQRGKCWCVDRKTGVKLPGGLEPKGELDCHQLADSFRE
Sequence of UniProt O43318 (O43318 whole entry, looked up): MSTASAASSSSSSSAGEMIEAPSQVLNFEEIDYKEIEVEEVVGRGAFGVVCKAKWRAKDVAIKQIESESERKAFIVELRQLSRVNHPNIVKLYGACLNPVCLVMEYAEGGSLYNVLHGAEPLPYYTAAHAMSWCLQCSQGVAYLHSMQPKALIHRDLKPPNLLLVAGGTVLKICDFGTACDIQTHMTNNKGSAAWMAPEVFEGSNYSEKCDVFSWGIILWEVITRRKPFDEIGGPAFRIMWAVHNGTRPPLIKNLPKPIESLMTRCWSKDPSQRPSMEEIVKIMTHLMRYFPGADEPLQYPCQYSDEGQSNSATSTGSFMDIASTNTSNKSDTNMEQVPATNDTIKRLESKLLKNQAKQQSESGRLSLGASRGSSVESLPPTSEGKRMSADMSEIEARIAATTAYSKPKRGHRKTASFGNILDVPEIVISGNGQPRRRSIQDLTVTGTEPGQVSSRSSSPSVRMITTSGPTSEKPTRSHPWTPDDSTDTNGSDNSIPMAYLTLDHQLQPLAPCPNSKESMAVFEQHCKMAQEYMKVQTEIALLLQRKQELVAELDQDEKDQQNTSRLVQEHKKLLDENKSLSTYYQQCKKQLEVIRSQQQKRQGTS
Sequence of UniProt Q9Y6R4 (Q9Y6R4 whole entry, looked up): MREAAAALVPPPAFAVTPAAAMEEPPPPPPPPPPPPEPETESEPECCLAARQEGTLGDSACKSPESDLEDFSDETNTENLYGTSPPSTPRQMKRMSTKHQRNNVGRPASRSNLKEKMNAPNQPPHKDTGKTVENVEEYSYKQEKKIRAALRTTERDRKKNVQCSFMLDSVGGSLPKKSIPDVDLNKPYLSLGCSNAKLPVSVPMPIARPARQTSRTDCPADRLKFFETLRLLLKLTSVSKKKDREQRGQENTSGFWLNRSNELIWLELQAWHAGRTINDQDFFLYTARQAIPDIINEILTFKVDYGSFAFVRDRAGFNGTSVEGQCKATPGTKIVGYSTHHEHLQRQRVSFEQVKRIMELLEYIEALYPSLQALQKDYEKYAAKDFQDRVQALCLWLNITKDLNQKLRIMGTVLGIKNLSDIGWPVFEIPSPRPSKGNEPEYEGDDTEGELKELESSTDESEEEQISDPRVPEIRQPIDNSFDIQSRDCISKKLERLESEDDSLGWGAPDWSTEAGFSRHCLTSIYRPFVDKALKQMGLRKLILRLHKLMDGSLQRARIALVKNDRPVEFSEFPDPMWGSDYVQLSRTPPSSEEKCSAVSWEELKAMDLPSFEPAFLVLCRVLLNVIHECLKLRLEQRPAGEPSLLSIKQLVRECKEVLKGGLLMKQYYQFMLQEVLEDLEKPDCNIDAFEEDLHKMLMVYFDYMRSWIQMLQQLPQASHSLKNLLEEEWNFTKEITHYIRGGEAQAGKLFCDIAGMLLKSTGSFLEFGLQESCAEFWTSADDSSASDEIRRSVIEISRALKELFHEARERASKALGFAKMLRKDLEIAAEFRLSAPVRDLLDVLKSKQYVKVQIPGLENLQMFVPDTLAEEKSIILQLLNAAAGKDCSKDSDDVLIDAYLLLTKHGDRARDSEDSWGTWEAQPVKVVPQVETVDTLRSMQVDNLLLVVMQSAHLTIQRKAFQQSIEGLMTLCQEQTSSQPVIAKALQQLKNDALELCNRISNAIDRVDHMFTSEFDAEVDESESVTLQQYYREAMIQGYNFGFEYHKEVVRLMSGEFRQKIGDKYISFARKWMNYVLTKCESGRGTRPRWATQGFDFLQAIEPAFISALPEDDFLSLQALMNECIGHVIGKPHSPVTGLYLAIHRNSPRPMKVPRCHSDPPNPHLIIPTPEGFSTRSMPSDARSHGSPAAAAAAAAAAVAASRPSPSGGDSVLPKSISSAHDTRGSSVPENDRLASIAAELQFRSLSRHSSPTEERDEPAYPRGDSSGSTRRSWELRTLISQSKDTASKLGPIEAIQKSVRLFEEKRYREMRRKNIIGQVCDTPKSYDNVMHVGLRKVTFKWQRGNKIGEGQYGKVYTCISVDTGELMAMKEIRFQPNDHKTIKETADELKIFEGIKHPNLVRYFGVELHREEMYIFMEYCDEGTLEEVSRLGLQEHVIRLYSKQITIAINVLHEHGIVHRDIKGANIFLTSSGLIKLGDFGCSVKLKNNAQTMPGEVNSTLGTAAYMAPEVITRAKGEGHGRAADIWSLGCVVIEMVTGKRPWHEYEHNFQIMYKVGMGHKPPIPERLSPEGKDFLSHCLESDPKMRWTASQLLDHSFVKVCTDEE
Sequence of UniProt Q8N108 (Q8N108 whole entry, looked up): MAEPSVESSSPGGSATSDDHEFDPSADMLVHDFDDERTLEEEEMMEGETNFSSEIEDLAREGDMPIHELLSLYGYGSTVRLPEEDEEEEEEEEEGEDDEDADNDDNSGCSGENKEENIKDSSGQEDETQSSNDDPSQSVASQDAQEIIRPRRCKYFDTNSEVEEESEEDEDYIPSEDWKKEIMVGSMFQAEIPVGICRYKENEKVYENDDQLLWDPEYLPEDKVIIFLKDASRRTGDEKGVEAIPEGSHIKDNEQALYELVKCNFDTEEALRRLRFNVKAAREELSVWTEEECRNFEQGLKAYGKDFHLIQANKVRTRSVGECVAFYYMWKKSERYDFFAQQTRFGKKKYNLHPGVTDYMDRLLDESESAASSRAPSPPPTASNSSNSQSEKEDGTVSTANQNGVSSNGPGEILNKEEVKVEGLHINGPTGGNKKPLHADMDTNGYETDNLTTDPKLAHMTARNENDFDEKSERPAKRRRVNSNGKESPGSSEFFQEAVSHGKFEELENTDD
Sequence of UniProt Q96EK5 (Q96EK5 whole entry, looked up): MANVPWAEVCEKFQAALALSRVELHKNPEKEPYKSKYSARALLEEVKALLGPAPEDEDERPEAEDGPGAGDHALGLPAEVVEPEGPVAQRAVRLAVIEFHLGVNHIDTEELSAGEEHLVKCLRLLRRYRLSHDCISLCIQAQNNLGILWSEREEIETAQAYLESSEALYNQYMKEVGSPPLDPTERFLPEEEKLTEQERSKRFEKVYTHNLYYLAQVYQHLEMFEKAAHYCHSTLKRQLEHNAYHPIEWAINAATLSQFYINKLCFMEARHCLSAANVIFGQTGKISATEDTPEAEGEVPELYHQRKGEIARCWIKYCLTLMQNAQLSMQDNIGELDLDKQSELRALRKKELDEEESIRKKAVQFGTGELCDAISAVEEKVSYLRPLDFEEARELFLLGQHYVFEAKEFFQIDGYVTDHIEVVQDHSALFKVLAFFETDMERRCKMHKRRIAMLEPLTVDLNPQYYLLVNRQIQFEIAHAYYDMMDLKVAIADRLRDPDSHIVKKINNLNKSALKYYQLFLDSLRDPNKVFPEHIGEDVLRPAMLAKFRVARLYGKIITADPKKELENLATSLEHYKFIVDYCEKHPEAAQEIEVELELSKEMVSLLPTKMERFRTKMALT
Sequence of UniProt P20700 (P20700 whole entry, looked up): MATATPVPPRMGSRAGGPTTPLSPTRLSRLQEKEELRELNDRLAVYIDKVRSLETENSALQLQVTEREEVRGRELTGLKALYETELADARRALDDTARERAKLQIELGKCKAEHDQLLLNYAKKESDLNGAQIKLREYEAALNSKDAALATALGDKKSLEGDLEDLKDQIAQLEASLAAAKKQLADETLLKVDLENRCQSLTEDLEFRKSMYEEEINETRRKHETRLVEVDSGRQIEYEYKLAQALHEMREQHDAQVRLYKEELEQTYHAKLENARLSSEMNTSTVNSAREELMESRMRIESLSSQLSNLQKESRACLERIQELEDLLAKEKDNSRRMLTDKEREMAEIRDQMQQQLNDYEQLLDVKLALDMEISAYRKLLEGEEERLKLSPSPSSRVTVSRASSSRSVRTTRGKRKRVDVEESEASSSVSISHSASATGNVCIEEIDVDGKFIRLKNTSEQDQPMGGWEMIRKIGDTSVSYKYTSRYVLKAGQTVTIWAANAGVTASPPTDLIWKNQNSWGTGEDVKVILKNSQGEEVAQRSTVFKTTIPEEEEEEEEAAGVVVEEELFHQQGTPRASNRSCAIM
Sequence of UniProt Q03252 (Q03252 whole entry, looked up): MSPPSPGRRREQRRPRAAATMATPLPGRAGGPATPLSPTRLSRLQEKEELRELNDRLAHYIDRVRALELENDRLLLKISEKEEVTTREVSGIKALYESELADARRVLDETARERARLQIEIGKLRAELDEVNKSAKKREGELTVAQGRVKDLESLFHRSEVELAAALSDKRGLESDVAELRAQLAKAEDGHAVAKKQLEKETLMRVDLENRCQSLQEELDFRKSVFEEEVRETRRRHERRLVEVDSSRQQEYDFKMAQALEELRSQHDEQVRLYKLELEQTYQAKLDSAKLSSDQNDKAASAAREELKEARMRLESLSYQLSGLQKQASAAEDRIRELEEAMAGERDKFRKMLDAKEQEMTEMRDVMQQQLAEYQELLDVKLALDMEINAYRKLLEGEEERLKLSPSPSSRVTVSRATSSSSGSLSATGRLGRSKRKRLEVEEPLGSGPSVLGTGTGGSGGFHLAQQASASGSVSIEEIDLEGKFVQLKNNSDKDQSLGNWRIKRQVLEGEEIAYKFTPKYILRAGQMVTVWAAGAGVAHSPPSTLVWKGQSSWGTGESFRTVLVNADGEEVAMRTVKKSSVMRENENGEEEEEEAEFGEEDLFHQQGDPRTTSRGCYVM
Sequence of UniProt Q9BRT3 (Q9BRT3 whole entry, looked up): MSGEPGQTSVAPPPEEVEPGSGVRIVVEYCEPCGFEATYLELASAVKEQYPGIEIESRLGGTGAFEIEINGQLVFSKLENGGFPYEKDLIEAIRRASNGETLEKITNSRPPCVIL

Row | Target | log2 fold change [1] | log2 fold change [2] | log2 fold change [3] | log2 fold change [4] | log2 fold change [5] | log2 fold change [6] | log2 fold change [7] | log2 fold change [8] | log2 fold change [9] | log2 fold change [10] | log2 fold change [11] | log2 fold change [12] | log2 fold change [13] | log2 fold change [14] | log2 fold change [15] | log2 fold change [16] | log2 fold change [17] | log2 fold change [18] | log2 fold change [19] | log2 fold change [20]
1 | KIF1B isoform 4 (UniProt O60333) | 0.008 | -0.128 | 0.024 | -0.006 | -0.044 | -0.014 | -0.004 | -0.04 | 0.013 | 0.037 | 0.002 | -0.067 | 0.048 | 0.035 | 0.011 | -0.043 | 0.03 | 0.052 | 0.029 | -0.149
2 | MAP3K7 (UniProt O43318) | 0.105 | 0.026 | -0.074 | -0.03 | 0.084 | 0.065 | 0.016 | -0.054 | -0.058 | 0.088 | 0.093 | -0.193 | -0.035 | 0.135 | 0.08 | -0.036 | -0.011 | 0.118 | -0.001 | -0.029
3 | MAPK8 isoform 3 (UniProt P45983) | 0.025 | 0.064 | 0.018 | -0.08 | 0.007 | 0.234 | -0.026 | 0.035 | -0.045 | 0.287 | 0.003 | -0.08 | 0.092 | -0.096 | 0.018 | 0.254 | -0.127 | 0.096 | -0.019 | -0.008
4 | ITPRIP (UniProt Q8IWB1) | -0.042 | -0.022 | -0.024 | 0.014 | 0.012 | -0.021 | 0.018 | -0.043 | -0.038 | 0.049 | -0.002 | 0.056 | 0.012 | -0.039 | 0.005 | -0.049 | 0.045 | 0.038 | 0.062 | -0.037
5 | LMNB2 (UniProt Q03252) | -0.023 | 0.1 | -0.064 | 0.099 | 0.004 | -0.005 | -0.001 | 0.069 | 0.059 | 0.03 | 0.007 | 0.039 | 0.179 | 0.079 | 0.072 | -0.003 | 0.03 | 0.033 | 0.019 | 0.016
6 | MAP3K4 isoform 2 (UniProt Q9Y6R4) | 0.004 | -0.037 | 0.003 | -0.023 | -0.043 | 0.03 | 0.034 | 0.086 | 0.024 | 0.11 | 0.012 | -0.256 (active) | 0.042 | -0.017 | 0.02 | -0.054 | 0.026 | 0 | 0.02 | 0.021
7 | KIF13A (UniProt Q9H1H9) | 0.003 | 0.01 | -0.057 | -0.022 | -0.022 | 0.037 | 0.194 | 0.139 | -0.012 | -0.097 | 0.018 | 0.058 | 0.112 | 0.072 | 0.034 | -0.384 (active) | 0.065 | -0.009 | -0.011 | -0.003
8 | IGFBP4 (UniProt P22692) | -0.075 | 0.012 | -0.31 | 0.392 (active) | 0.009 | -0.024 | -0.107 | 0.179 | -0.036 | -0.022 | -0.066 | 0.064 | 0.022 | -0.114 | 0.02 | -0.229 | -0.021 | -0.007 | 0 | -0.233
9 | LUC7L2 (UniProt Q9Y383) | 0.05 | 0.121 | 0.113 | 0.093 | -0.032 | -0.048 | -0.052 | 0.008 | 0.04 | 0.095 | -0.083 | 0.02 | 0.053 | -0.439 (active) | -0.002 | 0.031 | 0.065 | 0.03 | -0.03 | 0.111
10 | MIER1 isoform 12 (UniProt Q8N108) | -0.041 | -0.067 | -0.015 | -0.04 | -0.023 | -0.039 | -0.001 | 0.014 | 0.011 | -0.066 | 0.009 | -0.027 | 0.035 | -0.034 | -0.012 | -0.004 | -0.021 | 0.035 | 0.026 | -0.029
11 | KIFBP (UniProt Q96EK5) | 0.058 | -0.095 | 0.074 | -0.09 | 0.106 | -0.028 | 0.01 | 0.01 | -0.049 | -0.071 | -0.036 | -0.025 | 0.079 | 0.08 | 0.007 | -0.051 | 0.065 | 0.085 | -0.053 | -0.139
12 | MIEN1 (UniProt Q9BRT3) | -0.084 | 0.085 | 0.015 | -0.009 | 0.034 | 0.061 | 0.027 | 0.001 | -0.016 | 0.001 | 0.03 | 0.152 | 0.314 (active) | -0.193 | 0.208 | 0.026 | 0.12 | 0.032 | 0.029 | 0.235
13 | LEMD3 (UniProt Q9Y2U8) | 0.036 | 0 | 0.107 | -0.023 | 0.073 | -0.001 | -0.013 | 0.069 | 0.044 | 0.047 | 0.072 | -0.12 | -0.084 | -0.016 | -0.003 | 0.006 | -0.015 | 0.114 | -0.002 | -0.095
14 | KDM5D isoform 3 (UniProt Q9BY66) | -0.592 (active) | 0.073 | -0.053 | -0.058 | -0.044 | 0.045 | -0.021 | -0.072 | -0.047 | 0.049 | -0.004 | 0.038 | -0.005 | -0.054 | 0.057 | -0.051 | 0.212 | 0.125 | 0.108 | 0
15 | LMNB1 (UniProt P20700) | -0.034 | 0.131 | 0.053 | 0.14 | -0.075 | -0.09 | -0.002 | 0.064 | 0.087 | 0.005 | -0.01 | 0.038 | 0.108 | -0.172 | -0.018 | -0.03 | 0.096 | -0.022 | -0.003 | 0.041
16 | KDELR2 (UniProt P33947) | -0.155 | -0.105 | 0.035 | -0.162 | -0.014 | -0.136 | -0.064 | 0.048 | -0.127 | -0.013 | 0.056 | 0.035 | 0.205 | -0.096 | 0.099 | -0.107 | -0.027 | -0.007 | 0.016 | 0.016
